This is an account of results in PubChem BioAssay AID1347426 (Functional Genomics Laboratory (NCATS/FGL), 2020).

Among all 31,000 sequences or so, about 1,400 (4.5%) were called active.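 The calls were made as follows: active = median seed-adjusted z-score above 1 or below -1; inactive = the rest.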 Only a selection was taken, and actives are over-represented in it overall.

The nature of this experiment: Novel Modifiers of Survival Motor Neuron (SMN) Protein: Gene Identification via Genome-wide siRNA Screen.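 Also: luminescence tracks full-length SMN protein made from the SMN2 reporter.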 As to conditions: HEK293T SMN2-luciferase reporter, siRNA knockdown, 72 h; actives lie on both sides. A digest of the protocol:
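Luciferase signal, proportional to full-length SMN made from an SMN2 cDNA reporter in stable HEK293T cells, was read 72 h after siRNA reverse transfection. Values were expressed as MAD scores after non-targeting-control normalization and log10 conversion; seed analysis flagged off-targets.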
Regarding CCACUUUACCCACUACCCATT against ISX, the median seed-adjusted z-score is 1.99 (active).
Consider CGACUUCUCAGAAGGCAGATT against GATA4, for which the median seed-adjusted z-score was -0.24 (inactive).
Regarding GAAGAUUGGUGAUCUAGGATT against WNK3, the median seed-adjusted z-score is -0.466 (inactive).
GAGACAAACUAAUUGAGAATT against PPP1R8: the median seed-adjusted z-score was -0.029 (inactive).
As for GACCCACAAAUAUACCAUUTT against SMAP1, the median seed-adjusted z-score was -0.201 (inactive).
In the case of GGACGACUGCAGCAAGUUUTT against ATP2A3, the median seed-adjusted z-score was -0.28 (inactive).
On to CAGUGACCCGGAUCCUCUATT against RHCG, for which the median seed-adjusted z-score is 0.375 (inactive).
Consider GCUUCUAAAUGUGAGACGATT against GCNT4, for which the median seed-adjusted z-score was -0.0629 (inactive).
For the sequence CCUCGAUUGUCUUCCGGAATT against UBA7, the median seed-adjusted z-score is 2.41 (active).
Consider GAUUCUACUGUCUUACUAATT against HIATL1, for which the median seed-adjusted z-score was 0.327 (inactive).
Then CACCUAUAGUGACGAUAUATT against MEP1B, with 1.46 (active).
Then CUGAUAAAGUGGGUCAACATT against TNFRSF10B, with 0.064 (inactive).
On to CGAAAUACGUGGAACUCAUTT against ACE, for which the median seed-adjusted z-score is 0.0874 (inactive).
Regarding UGAGGAUAGUGGGUCUGUATT against MEIS3, the median seed-adjusted z-score is 0.207 (inactive).
Turning to GGAUGACAUGUCUAGCAUUTT against NXF1, the median seed-adjusted z-score is -4.46 (active).
On to CAGCACUAUUAGACAGGAATT against ZBTB40, for which the median seed-adjusted z-score was 0.187 (inactive).
Then CACUGACUCGGAAACUGCATT against IGF2BP3, with -0.636 (inactive); and UCAGUUACCUGCAUACCAATT against AEBP1, with -0.0536 (inactive).
With CGGUUGUUAUGACAAUGGATT against FN1, the median seed-adjusted z-score is -0.312 (inactive).
With GCAAGAUCUCUAUUGGUAUTT against ABCC4, the median seed-adjusted z-score is -1.66 (active).
To GAACCUGGAUCACAUAAUATT against DFFB belongs 0.242 (inactive); to CAAGAACUCGGAUAAUGAUTT against IL2RG, -0.155 (inactive).
For the sequence GAGCCUGACUCAGUCUUUATT against AQP9, the median seed-adjusted z-score is -0.192 (inactive).
On to GGAGUAACCUGGAUGAGGATT against C3, for which the median seed-adjusted z-score was 0.0281 (inactive).
As for CCUGCUUACCUGAUCAAAATT against SLC25A34, the median seed-adjusted z-score is -0.256 (inactive).
Consider CGCUGAAGUUUGUCCCUAATT against SEPX1, for which the median seed-adjusted z-score is -0.0545 (inactive).
To CAAAGACCCUUUAUUCGAATT against BTBD10 belongs 0.695 (inactive); to GCAUCCUUACAGCACUGCATT against XRCC3, 0.332 (inactive); to CGCCUCCAGUUUUAACUCUTT against POU2F3, -1.53 (active).
Then GAACUUGACCAGUUAGACUTT against GTF3C3, with 0.21 (inactive); and AGUGCGCCCAGAAUCUAAATT against ZNF689, with 0.448 (inactive).
To CAAAAUACAGAGUUUCUUUTT against RILP belongs 0.503 (inactive); to CCCUCAAUUUGGUCUGUUUTT against SPINK2, -0.431 (inactive).
Turning to CGGUCCAAAUUGAAAGCGATT against STX1B, the median seed-adjusted z-score is 0.229 (inactive).
On to GGCUCGUAUUUUCUGGUUUTT against ACHE, for which the median seed-adjusted z-score was 0 (inactive).
For GAGUGUUCAGCAAACCGUATT against MED20, the median seed-adjusted z-score was -1.66 (active).
Regarding GGAAUUCCUUUAAUGACGATT against RYR3, the median seed-adjusted z-score is 0 (inactive).
On to GCUACUAACAUUACUCCAATT against FOLH1, for which the median seed-adjusted z-score was 0.148 (inactive).
In the case of GAAUAUUCUUGCAGAGUUUTT against WFDC5, the median seed-adjusted z-score is 0 (inactive).
Then GGACCAAGAGGAUUGAGUATT against CLSTN2, with 0 (inactive).
For the sequence GGCCUUCGUGUACAUCAAUTT against SUV39H1, the median seed-adjusted z-score is -0.0775 (inactive).
Then GAGUCCUAUUACCAGCUCATT against SRM, with 0 (inactive); and UGCCCUUGGCUAUCCCUGATT against SLC30A3, with -1.26 (active).
For the sequence CAAGACUGCUGAUGAGUUUTT against HSD17B3, the median seed-adjusted z-score is 0.734 (inactive).
Take GGAUCUUCAAAGUCACGAATT against CACNA1B: the median seed-adjusted z-score is 0.0963 (inactive).
Turning to AACUCUUCAGGUGAAGAUATT against SLC8A2, the median seed-adjusted z-score is 0 (inactive).
Then CUCUCUUCGUAGAUCAAGATT against SFRS7, with 0.44 (inactive); and GGAAGAAGGUUCUCAAACATT against RETSAT, with -1.7 (active).
Then CAUUCUAUGGGAUACCCUATT against SYT4, with -0.354 (inactive); and GAAUGUGCUAUGAAGCUUUTT against SPRR1B, with -0.721 (inactive); and AGGUGAUGUCGGUCGGAGATT against RAB24, with 0.123 (inactive).
Turning to GGAUACAAAGCACAUAACATT against UBE2D4, the median seed-adjusted z-score was 0.232 (inactive).
To CCCUGGAUGUCCUAUCUGATT against SLC2A1 belongs -0.349 (inactive).
Consider GCUGACCGCUGGGUGAUAATT against TMPRSS6, for which the median seed-adjusted z-score was 1.29 (active).
Turning to CCAUCCCAAAUUUACAACATT against SARS2, the median seed-adjusted z-score was 0.524 (inactive).
Turning to CCUUACCUGGAGUACCCAATT against PMPCA, the median seed-adjusted z-score is -0.985 (inactive).
In the case of GCAAUAUGUUUAUCCAUAATT against CSE1L, the median seed-adjusted z-score is 0.425 (inactive).
For the sequence GCAACGAUCACCUAAAUUATT against NOP2, the median seed-adjusted z-score is 1.15 (active).
For GAGUAAGUGAAAUAGAACATT against ZBTB26, the median seed-adjusted z-score is 0 (inactive).
To GGGUUUUUGCGCUUCAAAATT against GALNAC4S-6ST belongs 0.218 (inactive).
Turning to CAUCCACACUUCUCCAGAATT against HK1, the median seed-adjusted z-score is -0.129 (inactive).
To AGCUACAAUUUGAAAGAGATT against RNF144A belongs -0.185 (inactive); to ACAUCGCCCUCAAACGGGATT against ACTL7A, 1.1 (active).
On to CCAACCUAAUUAUGGAGGATT against PCDHGB4, for which the median seed-adjusted z-score is 0.176 (inactive).
As for CGACCGUGGUGACAUGAUUTT against LRP3, the median seed-adjusted z-score is -1.05 (active).
Take CCUCCAACGUAUCAUGAGATT against CYP7A1: the median seed-adjusted z-score is -0.0092 (inactive).
As for GGGUCUUCAUGAUUGGUGUTT against SLC44A5, the median seed-adjusted z-score is 0.179 (inactive).
To GAAACAUCCGUGAAAGAGATT against RABL4 belongs -0.154 (inactive); to CAGUACUACGUGAAACUGATT against BAT1, -1.49 (active).
With CACCUACUGUGAUGACAGATT against EPAS1, the median seed-adjusted z-score was -0.166 (inactive).
For AGCUCUACAUUGGCGAUGATT against DUPD1, the median seed-adjusted z-score is -0.406 (inactive).
Take CGAUCGUCUUCUGAUCAAATT against DPYSL2: the median seed-adjusted z-score was -0.569 (inactive).
As to GUGUUAUAACAAUCGAAGATT against CAPSL, the median seed-adjusted z-score is -0.168 (inactive).
For the sequence GGAUGAUUAUGCUAAUCUATT against GGPS1, the median seed-adjusted z-score was -0.372 (inactive).
Then GAUCUUCGGUGAAUCAGAATT against MRC2, with -1.34 (active); and AGUCUGUUGGUGCACAAAATT against MDM2, with 0.258 (inactive).
Then GGACAUACACUGAGAGUCATT against PDLIM2, with 0.267 (inactive); and GGACAAUCUUAUUCCUAUUTT against CFHR4, with -0.0972 (inactive); and CUUUUGACGUGAACGAUGATT against ORM1, with 0.206 (inactive).
In the case of CCACCUAUUUGCACAAGGATT against POMT2, the median seed-adjusted z-score was -0.614 (inactive).
On to ACAUCAUGAGGAAUGCUAUTT against UCP3, for which the median seed-adjusted z-score is 1.23 (active).
Then UGUUCAGUCUGGAAUUUCATT against MAP2K1, with 0.942 (inactive); and CAGUAUCUAUUCACAAUGATT against TRNT1, with 0.142 (inactive).
With CGACAGUCUUGCUGAAAAATT against NOTO, the median seed-adjusted z-score is -0.193 (inactive).
On to GCCUGACAGUGGUAUACAATT against COPZ1, for which the median seed-adjusted z-score is -1.02 (active).
On to CAAUCCAGGUGAUCGCAAATT against TPMT, for which the median seed-adjusted z-score was 0.19 (inactive).
To UGAUGAACUCGGAAAUGCATT against PPAPDC1A belongs 0.634 (inactive); to AGAUCAAGUUUGCCCUAAATT against HDGF2, 0 (inactive).
Then GGUGAUGAGAGAUCCCAAUTT against PABPC4, with -0.42 (inactive); and GGAUUAACAUAUGAUGACATT against ADAM18, with -0.913 (inactive); and GGACACCACAGUACCUAAATT against IL22RA1, with -1.14 (active).
As to GUCCCGAUCUGUGCUCUGATT against DUSP2, the median seed-adjusted z-score is 0.576 (inactive).
As for CGCCAUCUGUGUAACUUCATT against CARD9, the median seed-adjusted z-score is -0.325 (inactive).
For the sequence GCGACUUUCUUGGUUUGCATT against SNX2, the median seed-adjusted z-score was -0.569 (inactive).
On to GGAAACCUCUGGACCUCUATT against ARID1A, for which the median seed-adjusted z-score is -1.14 (active).
Consider CGGUACUACCCAAACGUCATT against APOBEC3D, for which the median seed-adjusted z-score was -0.0215 (inactive).
On to GCAUGACCCUCGUCACAUATT against THBS1, for which the median seed-adjusted z-score was -0.847 (inactive).
Regarding GGGCUUUAAAUAUGAGAUUTT against GRID1, the median seed-adjusted z-score was 0.66 (inactive).
To CAUCAUUACGAUUAGCCUATT against ARFGAP3 belongs 0.00412 (inactive); to GGAACUGUUUAUAAGGGUATT against RAF1, 0 (inactive); to GAGACAACAUGAAUGACAATT against CHGB, -1.29 (active).
For GAGAACAUGUUGUUCCGCUTT against SSPO, the median seed-adjusted z-score is 0.397 (inactive).
AGAUGUACAACGACCCAAATT against AGBL4: the median seed-adjusted z-score is 0.487 (inactive).
On to CGGAAGGACAGACAAGUAATT against SIGLEC9, for which the median seed-adjusted z-score was 0 (inactive).
Regarding CACUUUUUAUAUUUACGUATT against TSPAN4, the median seed-adjusted z-score is 0.417 (inactive).
Take GAUAGAAGCAUGGAAUUGATT against MRS2: the median seed-adjusted z-score was 1.38 (active).
In the case of GGCUUUUAGCCUGAAGAAATT against PRDM5, the median seed-adjusted z-score was -0.463 (inactive).
Take GAAACUGGACAGUAAGAAATT against HDAC4: the median seed-adjusted z-score was -0.0988 (inactive).
